Experiment [1] can be described thus: Primary redox qHTS assay for identification of artifact compounds. (AID 1845223).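 Further: 0% = DMSO and 100% = reference compound.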 The method, boiled down:
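Redox-cycling detection via DTT (250 uM final) oxidation coupled to Amplex Red (25 uM)/HRP (250 mU/mL) in HBSS. 15 min preincubation plus 30 min after DTT, room temperature. Ex/Em 525/598 nm; 4-parameter Hill fit against DMSO and 10 uM DA3003.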
A general note: qHTS replaces the single test concentration by a dilution series.

Another experiment relates to NIH3T3. Nature of the experiment: Cytotoxic Profiling of Annotated Libraries Using Quantitative High-Throughput Screening (AID 1296008). Further: nearly all actives have a fitted effect of over 60% in size. Further: potency means the concentration at half of the fitted maximal effect. On max response: on the % scale 0 is the no-effect control and ±100 the full control effect. To be noted: Five cell lines viability, CellTiter-Glo ATP luminescence, 48-72 h; max response: stronger effect = lower value. The method in brief:
(§1)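 Compounds were pin-transferred onto cells and incubated 48 or 72 hr at 37 degree Celsius, 95% humidity. CellTiter-Glo was added, plates sat 10 min at room temperature, then ATP-coupled luminescence was imaged as the viability read-out.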
For orientation: Cellular ATP, detected with luciferase, serves as a proxy for viable cell number.

The test system of another experiment is C33A. Briefly: Primary qHTS to identify gynecologic anti-cancer compounds using libraries of approved drugs and bioactive compounds (AID 1345084). Further: nearly all actives have a fitted effect of over 55% in size. Further: potency means the concentration at half of the fitted maximal effect. On activity change, negative = cytotoxicity: on the % scale 0 is the no-effect control and ±100 the full control effect. As to conditions: Gynecologic cancer cell panel viability, ATPlite luminescence, 48 h; series mostly up to 57.5 µM. The method in brief: (§2)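 ATP-based viability (ATPlite), 1,000 cells/well, 16 h pre-incubation, 48 h compound at 37 C, 5% CO2, 15 min RT before read.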

The test system of the next experiment is CAOV3. The description is as above. To be noted: Gynecologic cancer cell panel viability, ATPlite luminescence, 48 h; series mostly up to 57.5 µM. The method, boiled down: as §2
In another experiment the test system is Es-2. The description is as above. To be noted: Gynecologic cancer cell panel viability, ATPlite luminescence, 48 h; series mostly up to 57.5 µM. The method, boiled down: as §2
The subject of another experiment is HeLa. The description is as above. As to conditions: Gynecologic cancer cell panel viability, ATPlite luminescence, 48 h; series mostly up to 57.5 µM. The method in brief:
as §2

A further experiment has as its system Hek293T. The experiment is described as above. To be noted: Gynecologic cancer cell panel viability, ATPlite luminescence, 48 h, control line for the selectivity index; series mostly up to 57.5 µM. The method, boiled down:
as §2

Another experiment relates to PA-1. Described as above. To be noted: Gynecologic cancer cell panel viability, ATPlite luminescence, 48 h; series mostly up to 57.5 µM. The method in brief:
as §2

The test system of a further experiment is Tov112D. The description is as above. To be noted: Gynecologic cancer cell panel viability, ATPlite luminescence, 48 h; series mostly up to 57.5 µM. The method, boiled down: as §2
A further experiment has as its system HEK293. Nature of the experiment: Cytotoxic Profiling of Annotated Libraries Using Quantitative High-Throughput Screening (AID 1296008). Further: nearly all actives have a fitted effect of over 60% in size. Further: potency means the concentration at half of the fitted maximal effect. On max response: on the % scale 0 is the no-effect control and ±100 the full control effect. As to conditions: Five cell lines viability, CellTiter-Glo ATP luminescence, 48-72 h; max response: stronger effect = lower value. The method, boiled down:
as §1

The next experiment deals with SKOV3. Briefly: Primary qHTS to identify gynecologic anti-cancer compounds using libraries of approved drugs and bioactive compounds (AID 1345084). Further: nearly all actives have a fitted effect of over 55% in size. Further: potency means the concentration at half of the fitted maximal effect. On activity change, negative = cytotoxicity: on the % scale 0 is the no-effect control and ±100 the full control effect. As to conditions: Gynecologic cancer cell panel viability, ATPlite luminescence, 48 h; series mostly up to 57.5 µM. The method, boiled down: as §2
Experiment [2] addresses Cytochrome P450 2D6 (Homo sapiens) (UniProt P10635). Nature of the experiment: Cytochrome P450 family 2 subfamily D member 6 (CYP2D6) small molecule antagonists: luciferase biochemical (cell-free) qHTS assay (AID 1645840; active means well fitted curve in the direction sought with a large enough effect in the repeat runs; an effect the other way counts as inactive or inconclusive; further: nearly all actives have a fitted effect of over 55% in size; further: potency means the concentration at half of the fitted maximal effect). The method, boiled down: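 P450-Glo CYP2D6 system: proluciferin substrate converted by enzyme to luciferin, read by luminescence proportional to activity. Enzyme-substrate mix with compound 10 min at room temperature, then NADPH regeneration 1 h before detection reagent.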

Experiment [3] has as its target Cytochrome P450 2C9 (Homo sapiens) (UniProt P11712). Briefly: Cytochrome P450 family 2 subfamily C member 9 (CYP2C9) small molecule antagonists: luciferase biochemical (cell-free) qHTS assay (AID 1645842; active means well fitted curve in the direction sought with a large enough effect in the repeat runs; an effect the other way counts as inactive or inconclusive; further: potency means the concentration at half of the fitted maximal effect; nearly all actives have a fitted effect of over 55% in size). The method, boiled down:
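P450-Glo CYP2C9 system: proluciferin substrate with enzyme in mix containing 0.4% BSA, 10 min at room temperature, then NADPH regeneration solution added and incubated 1 h at 37C. Detection reagent stopped reaction; luminescence read after 20 min as RLU.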

For another experiment, the system named is HACAT. Briefly: qHTS assay to identify novel small-molecules to repurpose for Merkel cell carcinoma treatment (AID 1296009). Further: nearly all actives have a fitted effect of over 60% in size. As to conditions: MCC and control cell lines, CellTiter-Glo viability, 72 h; at 44.8 µM (top of the series) unless noted. The method in brief:
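Luminescence from CellTiter-Glo, read 10 min after addition at room temperature, reported viability following a 72 hr, 37 degree celsius treatment with NPC or MIPE compounds in titration; values normalized to plate controls.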

Experiment [4] can be described thus: qHTS drug screen for cell cycle checkpoint inhibitors in PARPi-resistant BRCA-mutant ovarian cancer cell lines. (AID 1963452; calls by dose curve; further: potency means the concentration at half of the fitted maximal effect). As to conditions: PEO1/OlaR viability, CellTiter-Glo luminescence, 96 h; for Z-AUC: stronger effect = lower value. The method, boiled down:
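PEO1, PEO4 and PEO1/OlaR ovarian cancer cells, 600 per well, exposed 96 h at 37C to a dilution series. Viability read by CellTiter-Glo luminescence, normalized to DMSO and empty wells; activity summarized as Z-AUC.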

Experiment [5] in a line: Cytotoxicity counterscreen for inhibitors of SARS-CoV-2 cell entry (AID 1645845; calls by dose curve; further: on the % scale 0 is the no-effect control and ±100 the full control effect; nearly all actives have a fitted effect of over 50% in size). The method, boiled down: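 After a 15 min room-temperature ATPLite 1step step, luminescence reflected ATP remaining in HEK293-ACE2 cells exposed to compound for 1 h plus 48 h at 37 C, with percent activity set by cell and no-cell controls.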
In general terms: A counterscreen serves to expose hits that act by an unwanted route or on another target.

Setting [6] is: measured here: PEO1 parental Z-AUC.

These results are taken from PubChem BioAssay (NCATS).

Inconclusive results are not listed. Active and inactive are the calls of the source. Unless noted, the call rests on the fitted dose curve; in most records, active means well fitted curve in the direction sought with a large enough effect; inconclusive means small, poorly fitted or top-dose-only effect, or another doubt; inactive means no such curve, though single readings can be large; an effect the other way counts as inactive or inconclusive. Where a SMILES comes first, the peptide text is derived from it. [ ]: non-standard residue; d: D form. ξ: configuration not given here. ξLac(3-iPr) = CC(C)CC(O)C(=O)O; NMeV = CN[CH](C(=O)O)C(C)C; NMeA = CN[CH](C)C(=O)O; βAla = NCCC(=O)O

Cytochrome P450 2D6 (Homo sapiens), sequence (P10635 whole entry, looked up): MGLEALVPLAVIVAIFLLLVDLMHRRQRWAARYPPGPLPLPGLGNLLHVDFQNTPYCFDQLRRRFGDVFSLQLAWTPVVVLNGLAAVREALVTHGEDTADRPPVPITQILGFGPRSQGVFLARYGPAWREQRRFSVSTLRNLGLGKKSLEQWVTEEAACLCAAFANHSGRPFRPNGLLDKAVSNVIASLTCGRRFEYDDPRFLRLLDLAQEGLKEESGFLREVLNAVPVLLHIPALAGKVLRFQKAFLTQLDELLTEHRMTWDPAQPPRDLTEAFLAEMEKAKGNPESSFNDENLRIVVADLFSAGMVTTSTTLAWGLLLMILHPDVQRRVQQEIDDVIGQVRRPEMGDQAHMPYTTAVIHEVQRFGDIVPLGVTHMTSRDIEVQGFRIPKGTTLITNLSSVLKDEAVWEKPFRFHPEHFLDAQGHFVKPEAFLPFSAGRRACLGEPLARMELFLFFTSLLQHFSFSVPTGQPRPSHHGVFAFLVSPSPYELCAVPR
Cytochrome P450 2C9 (Homo sapiens), sequence (P11712 whole entry, looked up): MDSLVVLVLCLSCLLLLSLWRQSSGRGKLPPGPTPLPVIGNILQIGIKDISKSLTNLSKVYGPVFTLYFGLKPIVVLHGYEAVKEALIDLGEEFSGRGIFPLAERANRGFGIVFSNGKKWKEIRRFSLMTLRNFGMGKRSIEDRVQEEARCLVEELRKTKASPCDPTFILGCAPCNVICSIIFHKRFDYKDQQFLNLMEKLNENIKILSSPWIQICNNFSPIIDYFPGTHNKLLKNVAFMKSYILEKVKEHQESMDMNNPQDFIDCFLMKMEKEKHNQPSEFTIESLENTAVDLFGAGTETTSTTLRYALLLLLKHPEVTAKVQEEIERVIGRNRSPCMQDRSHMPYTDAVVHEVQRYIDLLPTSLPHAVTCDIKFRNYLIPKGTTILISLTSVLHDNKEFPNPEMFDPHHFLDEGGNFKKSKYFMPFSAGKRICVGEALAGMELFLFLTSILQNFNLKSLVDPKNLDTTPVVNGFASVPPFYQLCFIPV

On to `C/C1=C/[C@@H](C)C/C=C/[C@H]2[C@@H]3O[C@]3(C)[C@@H](C)[C@H]3[C@H](Cc4c[nH]c5ccccc45)NC(=O)[C@]32C(=O)/C=C\C(=O)[C@@H]1O`, for which the Potency entry (in experiment [1]; in the experiment on C33A; in the experiment on CAOV3; in the experiment on Es-2; in the experiment on HeLa; in the experiment with Hek293T) was “inactive” throughout. Also, the Potency result in the experiment with PA-1 and with Tov112D was “inactive” throughout. In the experiment on NIH3T3, the Potency was 1590 nM (active).

Regarding `CC(C)(O)/C=C/C(=O)[C@](C)(O)[C@H]1[C@H](O)C[C@@]2(C)[C@@H]3CC=C4[C@@H](C[C@H](O)C(=O)C4(C)C)[C@]3(C)C(=O)C[C@]12C`, the Potency in the experiment on HEK293 was 709 nM (active); in the experiment on NIH3T3 it was 3170 nM (active); with CAOV3, 398 nM (active); in the experiment on HeLa it was 2510 nM (active); in the experiment on PA-1, 2510 nM (active); in the experiment with SKOV3, 794 nM (active). In addition, in the experiment on C33A, the Potency result was “inactive”.

On to `CCC(C)C1NC(=O)C2CCCN2C(=O)C(CC(C)C)OC(=O)CCNC(=O)C(C)N(C)C(=O)C(C(C)C)N(C)C1=O` (stereo not drawn) (cyclo([ξLac(3-iPr)]PI[NMeV][NMeA][βAla]); configuration not given here), for which, in the experiment on C33A, the Potency result is “inactive”.

Take `OC(CNc1ccccc1)Cn1c2ccc(Br)cc2c2cc(Br)ccc21` (stereo not drawn): the values for the Potency in [2] and in [3] were 16900 nM (active) and 5350 nM (active), respectively. In addition, the Potency entry in the experiment with C33A, in the experiment with CAOV3, in the experiment on Es-2, with HeLa, with Hek293T and in the experiment with PA-1 was “inactive” each time. In addition, the Potency entry in the experiment on SKOV3 and with Tov112D was “inactive” each time.

On to `CC(C)OC(=O)c1ccnc2cc(C(OCCN3CCCCC3)c3ccccc3Cl)sc12` (stereo not drawn), for which the outcome in the experiment on HACAT was inactive. For the same compound, the Potency result in the experiment on C33A, with Es-2, in the experiment on HeLa, in the experiment with Hek293T, in the experiment on PA-1 and with SKOV3 was “inactive” each time. Moreover, the Potency entry with Tov112D was “inactive”.

`CC(=O)O[C@H]1C(=O)[C@]2(C)C(O)C[C@H]3OC[C@@]3(OC(C)=O)[C@H]2[C@H](OC(=O)c2ccccc2)[C@]2(O)C[C@H](O)C(C)=C1C2(C)C` (stereo partly drawn): the Potency entry (in experiment [1]; in the experiment on C33A; in the experiment with CAOV3; in the experiment with Es-2; in the experiment on HeLa; in the experiment on Hek293T) was “inactive” each time. For the same compound, the Potency result with PA-1, with SKOV3 and in the experiment on Tov112D was “inactive” in each case. Also, the max response with NIH3T3 was -3.65% (inactive).

For the compound `Cc1cccc(NC(=O)c2ccc(C(F)(F)F)cc2C(=O)O)n1`, in experiment [1], the Potency result is “inactive”. Besides, the result in the experiment on HACAT was inactive.

Take `CCCCCn1cc(C(=O)Cc2ccccc2OC)c2ccccc21`: the Potency result (in experiment [2]; in experiment [1]; in the experiment on C33A; in the experiment on Es-2; in the experiment with HeLa; in the experiment on Hek293T) was “inactive” throughout. The Potency entry in the experiment with PA-1, in the experiment with SKOV3 and in the experiment on Tov112D was “inactive” throughout. In addition, the Potency in experiment [3] is 1900 nM (active). Further, in the experiment on NIH3T3, the max response is -7.87% (inactive).

Consider `Cc1sc2c(c1C)C(c1ccc(Cl)cc1)=N[C@@H](CC(=O)Nc1ccc(O)cc1)c1nnc(C)n1-2`, for which the Z-AUC was -0.583 (inactive) in experiment [4], -0.325 in [4] (setting [6]) and -0.491 in experiment [4] (measured here: PEO4 Z-AUC). In addition, the Potency in the experiment with HEK293 was 390 nM (active); with SKOV3, 562 nM (active). Further, in the experiment with HACAT, the outcome is “inactive [at 9.27 µM]”. Moreover, the results for the activity change, negative = cytotoxicity with C33A, in the experiment with Hek293T and in the experiment on Tov112D were -1.06% [at 11.6 µM] (inactive), -11.9% [at 11.6 µM] (inactive) and -20.5% [at 11.6 µM] (inactive), respectively.

On to `CC(C)=CCC[C@]1(C)C=Cc2c(O)c3c(c(CC=C(C)C)c2O1)O[C@]12C(=C[C@@H]4CC1C(C)(C)O[C@@]2(C/C=C(/C)C(=O)O)C4=O)C3=O`, for which the Potency result in experiment [1] was “inactive”. In addition, the Potency with HEK293 is 731 nM (active); in the experiment on NIH3T3, 1160 nM (active); in the experiment on C33A, 5620 nM (active); in the experiment on CAOV3 it was 3160 nM (active); in the experiment on Es-2 it was 3160 nM (active); in the experiment on HeLa it was 5010 nM (active). The Potency in the experiment with Hek293T was 5620 nM (active); in the experiment with PA-1, 4470 nM (active); in the experiment on Tov112D, 5010 nM (active).

With `NNC(=O)c1nn(Cc2ccc(Cl)cc2Cl)c2ccccc12`, the Potency entry (in [1]; in the experiment with C33A; with Es-2; in the experiment with HeLa; in the experiment with Hek293T; in the experiment with Tov112D) was “inactive” throughout. For the same compound, the max response in the experiment with NIH3T3 was -5.07% (inactive).

With `C/C(=C\c1csc(C)n1)[C@@H]1C[C@@H]2O[C@@H]2CCC[C@H](C)[C@H](O)[C@@H](C)C(=O)C(C)(C)[C@@H](O)CC(=O)O1`, the Potency result in [5] and in [1] was “inactive” in each case. In addition, the Potency is 8.7 nM (active) in experiment [4] and 6.5 nM (active) in the experiment on HEK293. The Z-AUC was -2.45 in experiment [4] (setting [6]) and -2.36 in experiment [4] (measured here: PEO4 Z-AUC).

As to `CCOC(=O)c1ccnc2cc(C(OCCN3CCCCC3)c3ccccc3Cl)sc12` (stereo not drawn), the Potency result (in experiment [1]; in the experiment on CAOV3) was “inactive” each time. In the experiment on HACAT, the outcome was inactive.
